For five molecules, composite z-score and z-score results are on record in PubChem BioAssay.

The source made the active and inactive calls.

Assay [1] deals with Wnt5a (protein binding on small-molecule microarray). Briefly: Wnt5a binders on small-molecule microarray, primary screen, biophysical, 635/667 nm fluorescence (AID 1142).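 Note: fluorescence read at 667 nm with signal to noise per printed feature.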 The following applies: 635 nm fluorescence, higher = more signal.
Assay [2] is described as follows: cell viability in Huh7 cells, primary screen, cytotoxicity control for HCV replication inhibitor project, CellTiter-Glo luminescence, basal, 48 h (AID 1143).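 Note: Huh7 hepatoma cells carrying a hepatitis C replication reporter with no stimulus; test concentration not given here.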 The note with it: Huh7 HCV replicon, higher = more signal, called active from +8 up or from −8 down. A general note: ATP-based viability assays read luminescence as a measure of living cells.
Assay [3] in a line: CREB reporter modulators without forskolin, primary screen, cell-based, PC12, CRE-LacZ reporter, unstimulated (AID 1145). The following applies: no forskolin, luminescence, 4.5 h, higher = more signal, called active from +8 up or from −8 down.
Assay [4] can be described thus: CREB reporter modulators under forskolin, primary screen, cell-based, PC12, CRE-LacZ reporter, forskolin-stimulated (AID 1146).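 Note: PC12 cells with 6xCRE LacZ reporter stimulated by forskolin 10 µM; beta-galactosidase reporter signal reflecting CREB driven transcription.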 The following applies: luminescence, 4.5 h, higher = more signal, called active from +8 up or from −8 down.
The target in assay [5] is Streptavidin (Streptomyces avidinii) (UniProt P22629). The assay is described as follows: streptavidin binders on small-molecule microarray, primary screen, artefact control for SMM compound annotation, biophysical, 635/667 nm fluorescence (AID 1147).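 Note: signal reflects streptavidin binding to arrayed compounds as a control protein.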 The following applies: streptavidin binding, higher = more signal.
Sequence of Streptavidin (Streptomyces avidinii) (P22629 whole entry, looked up): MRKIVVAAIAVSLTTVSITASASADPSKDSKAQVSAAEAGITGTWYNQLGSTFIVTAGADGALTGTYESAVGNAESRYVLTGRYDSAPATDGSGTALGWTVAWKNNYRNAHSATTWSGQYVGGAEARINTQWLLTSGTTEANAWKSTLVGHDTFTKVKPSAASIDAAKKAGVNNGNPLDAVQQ
Assay [6] is described as follows: small-molecule binders of probe aInhba, primary screen, biochemical, small-molecule microarray, 635/667 nm fluorescence (AID 1148).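 Note: score merges 667nm spot fluorescence with signal-to-noise for antibody binding to printed compounds.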 The following applies: higher = more signal.
Assay [7] addresses Torsin-1A (Homo sapiens) (UniProt O14656). Briefly: torsin A binders from cell lysate, primary screen, small-molecule microarray, wild-type, 635/667 nm (AID 1149). The following applies: COS7 hTOR1A-WT lysate, 635 nm fluorescence, higher = more signal.
For assay [8] the target is unchanged. Briefly: small-molecule binders of mutant TOR1A in lysate, primary screen, cell lysate, small-molecule microarray, COS7 lysate, 635/667 nm fluorescence (AID 1150).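 Note: score pools 667 nm emission and signal to noise measuring lysate protein binding.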 The following applies: COS7 hTOR1A mutant lysate, 635 nm fluorescence, higher = more signal.
Assay [9] relates to Sonic hedgehog protein (Shh). Briefly: small-molecule binders of Shh protein, primary screen, biochemical, small-molecule microarray, 635/667 nm fluorescence (AID 1151).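 Note: Shh protein binding to compounds spotted on small-molecule microarray slides; score combines spot fluorescence intensity with signal-to-noise across triplicate slides.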 The following applies: small-molecule microarray binding, 635 nm fluorescence; higher = more signal.
Assay [10] can be described thus: E. coli DRC41 culture turbidity changes, primary screen, E. coli filamentation inducer project, strain DRC41, OD650, 48 h (AID 1152).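 Note: E. coli MC1000 strain DRC41 lacking acrAB efflux pump and sulA.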 The following applies: E. coli DRC41 (acrAB sulA), higher = more signal, called active from +8 up or from −8 down.
Assay [11] in a line: small-molecule binders of probe aLefty1, primary screen, biochemical, small-molecule microarray, 635/667 nm fluorescence (AID 1153).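 Note: score merges spot fluorescence with signal-to-noise ratio from the scanned slide images.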 The note with it: higher = more signal.
Assay [12] is described as follows: PSAC antagonists in infected red cells, primary screen, cell-based, P. falciparum Indochina, OD700, 1 h (AID 1154). The following applies: P. falciparum Indochina infected RBC osmotic lysis, higher = more signal, called active from +8 up or from −8 down.
Assay [13] can be described thus: PSAC antagonists in infected red cells, primary screen, cell-based, P. falciparum Indochina, OD700, 2 h (AID 1155).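 Note: lysis reports solute entry through the parasite surface anion channel PSAC; channel blockers reduce lysis of infected cells.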 The following applies: P. falciparum Indochina infected erythrocytes, osmotic lysis OD700; higher = more signal, called active from +8 up or from −8 down.
Assay [14] can be described thus: osmotic lysis modulators in infected erythrocytes, primary screen, PSAC antagonist project, cell-based, P. falciparum Indochina, OD700, 3 h (AID 1156). The following applies: higher = more signal, called active from +8 up or from −8 down.
Assay [15] in a line: PSAC antagonists in infected red cells, primary screen, cell-based, P. falciparum Indochina, OD700, 18 h (AID 1157). The note with it: P. falciparum Indochina infected erythrocytes, osmotic lysis OD700, 18 h; higher = more signal, called active from +8 up or from −8 down.
A short description of assay [16]: modulators of S6 phosphorylation in cells, primary screen, cell-based, A549, cytoblot, luminescence, serum-stimulated (AID 1158).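 Note: serum-stimulated A549 lung adenocarcinoma cells; signal is phosphorylated S6 detected by cytoblot immunostaining with HRP secondary.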 The following applies: A549 phospho-S6 cytoblot, 5 h, higher = more signal.
In assay [17] the target is NADPH oxidase 2 (Homo sapiens) (UniProt P04839). Briefly: NOX2-dependent H2O2 signal modulators, primary screen, NOX inhibitor project, cell-based, HEK293-NOX2, PMA-stimulated, Amplex Red fluorescence (AID 1159). Note: test concentration not given here. The note with it: 45 min, higher = more signal, called active from +8 up or from −8 down.
Sequence of NADPH oxidase 2 (Homo sapiens) (P04839 whole entry, looked up): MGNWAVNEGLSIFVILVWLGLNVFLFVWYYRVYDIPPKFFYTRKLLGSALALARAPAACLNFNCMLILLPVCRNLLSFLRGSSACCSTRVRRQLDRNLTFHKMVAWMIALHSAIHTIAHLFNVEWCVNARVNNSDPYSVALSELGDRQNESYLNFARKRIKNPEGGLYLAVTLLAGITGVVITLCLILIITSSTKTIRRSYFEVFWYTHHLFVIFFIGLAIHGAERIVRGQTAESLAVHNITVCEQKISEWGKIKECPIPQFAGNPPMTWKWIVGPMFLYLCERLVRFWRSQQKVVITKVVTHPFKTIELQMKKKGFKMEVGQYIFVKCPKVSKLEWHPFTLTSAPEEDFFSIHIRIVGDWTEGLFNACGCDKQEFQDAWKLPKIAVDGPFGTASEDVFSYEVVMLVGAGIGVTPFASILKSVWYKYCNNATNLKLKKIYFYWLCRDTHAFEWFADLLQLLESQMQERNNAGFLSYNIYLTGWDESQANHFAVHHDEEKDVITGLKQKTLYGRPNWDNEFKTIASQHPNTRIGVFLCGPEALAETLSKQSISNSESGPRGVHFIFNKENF
The target in assay [18] is NADPH oxidase 4 (Homo sapiens) (UniProt Q9NPH5). Briefly: NOX4-dependent H2O2 signal modulators, primary screen, NOX inhibitor project, cell-based, HEK293-NOX4, tetracycline-induced, Amplex Red fluorescence (AID 1160). The note with it: 45 min, higher = more signal, called active from +8 up or from −8 down.
Sequence of NADPH oxidase 4 (Homo sapiens) (Q9NPH5 whole entry, looked up): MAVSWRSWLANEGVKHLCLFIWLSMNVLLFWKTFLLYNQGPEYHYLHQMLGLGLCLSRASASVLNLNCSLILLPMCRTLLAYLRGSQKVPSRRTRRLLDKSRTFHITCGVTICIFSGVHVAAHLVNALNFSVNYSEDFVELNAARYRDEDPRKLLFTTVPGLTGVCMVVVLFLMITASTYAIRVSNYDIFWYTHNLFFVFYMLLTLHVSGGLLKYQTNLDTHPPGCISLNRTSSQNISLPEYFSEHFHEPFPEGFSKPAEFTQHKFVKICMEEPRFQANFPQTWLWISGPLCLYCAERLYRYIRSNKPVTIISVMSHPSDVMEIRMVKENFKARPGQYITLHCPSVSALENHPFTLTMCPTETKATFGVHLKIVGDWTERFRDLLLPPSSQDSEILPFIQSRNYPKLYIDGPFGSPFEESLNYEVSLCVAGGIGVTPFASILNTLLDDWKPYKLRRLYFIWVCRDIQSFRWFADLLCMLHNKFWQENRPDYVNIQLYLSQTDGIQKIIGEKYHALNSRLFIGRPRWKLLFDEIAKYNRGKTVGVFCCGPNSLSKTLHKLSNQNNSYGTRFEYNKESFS
Assay [19] has as its target NADPH oxidase 5 (Homo sapiens) (UniProt Q96PH1). The assay is described as follows: NOX5-dependent H2O2 signal modulators, primary screen, NOX inhibitor project, cell-based, HEK293-NOX5, Amplex Red fluorescence (AID 1161). The note with it: HEK293-NOX5, ionomycin, 45 min, higher = more signal.
Assay [20] in a line: A549 cell viability effects, profiling panel, calcein-AM fluorescence, 48 h, basal (AID 1162). Note: test concentration not given here. The following applies: higher = more signal.

Sequence of NADPH oxidase 5 (Homo sapiens) (Q96PH1 whole entry, looked up): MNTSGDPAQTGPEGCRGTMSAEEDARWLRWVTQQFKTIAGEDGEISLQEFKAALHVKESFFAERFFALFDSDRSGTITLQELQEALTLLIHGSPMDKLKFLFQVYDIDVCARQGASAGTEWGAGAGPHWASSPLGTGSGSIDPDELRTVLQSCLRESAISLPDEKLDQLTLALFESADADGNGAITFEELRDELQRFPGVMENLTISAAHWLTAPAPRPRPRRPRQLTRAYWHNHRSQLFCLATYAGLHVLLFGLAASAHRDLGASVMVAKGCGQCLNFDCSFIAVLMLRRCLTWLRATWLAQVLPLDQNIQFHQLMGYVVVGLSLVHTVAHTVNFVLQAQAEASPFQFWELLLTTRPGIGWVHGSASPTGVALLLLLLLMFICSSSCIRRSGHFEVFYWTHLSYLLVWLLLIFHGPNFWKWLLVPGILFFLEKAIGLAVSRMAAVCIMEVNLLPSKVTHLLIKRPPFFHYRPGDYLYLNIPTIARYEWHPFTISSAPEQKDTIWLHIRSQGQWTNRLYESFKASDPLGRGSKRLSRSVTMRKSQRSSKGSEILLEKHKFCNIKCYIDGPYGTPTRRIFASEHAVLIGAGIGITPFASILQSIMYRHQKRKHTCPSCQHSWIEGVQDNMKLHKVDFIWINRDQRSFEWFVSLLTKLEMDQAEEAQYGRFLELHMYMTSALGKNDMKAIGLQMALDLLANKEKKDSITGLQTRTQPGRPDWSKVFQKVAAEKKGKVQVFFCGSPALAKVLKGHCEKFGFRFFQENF
Sequence of Torsin-1A (Homo sapiens) (O14656 whole entry, looked up): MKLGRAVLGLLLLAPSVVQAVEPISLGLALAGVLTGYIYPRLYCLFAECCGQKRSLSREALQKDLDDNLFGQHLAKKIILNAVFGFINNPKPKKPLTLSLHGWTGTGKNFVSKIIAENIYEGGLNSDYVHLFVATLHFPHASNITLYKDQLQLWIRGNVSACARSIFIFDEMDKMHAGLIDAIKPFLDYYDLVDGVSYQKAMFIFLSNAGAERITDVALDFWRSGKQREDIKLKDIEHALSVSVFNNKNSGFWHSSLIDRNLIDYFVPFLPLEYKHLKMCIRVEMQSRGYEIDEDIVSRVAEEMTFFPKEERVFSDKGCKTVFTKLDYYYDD

With `CC(C)(C)OC(=O)CC[C@]1(C(=O)NCc2ccccc2)N=C(c2ccc(OCCCO)cc2)O[C@H]1c1ccccc1N=[N+]=[N-]`, the composite z-score in assay [1] stood at 1.11; in assay [5], 1.71; in [6] it was 0.317; with Torsin-1A (Homo sapiens) [7], 0.466; with Torsin-1A (Homo sapiens) [8], 0.78; in assay [9], 0.425. The same molecule showed a composite z-score in assay [11] of 0.598. In addition, the z-score in assay [2] was -3.04 (inactive); in assay [3] it was 1.13 (inactive); in assay [4] it was -1.4 (inactive); in assay [10] it was 1.78 (inactive); in assay [12], 30.9 (active); in assay [13], 27.9 (active). For the same molecule, the z-score is 2.08 (inactive) in assay [14]; 6.66 (inactive) in assay [15]; 1.55 in assay [16]; -2.28 (inactive) in assay [17]; -0.17 (inactive) in [18]; -2.3 in assay [19]. The z-score in assay [20] was 0.117.

With `COc1ccc(CCNC(=O)[C@@]2(Sc3ccc(C)cc3)CC(=O)N(Cc3ccccc3)[C@@H]2c2ccc(CO)cc2I)cc1`, the composite z-score in assay [1] was -0.221; in [5], -0.225; in [6], -0.24; in the assay with Torsin-1A (Homo sapiens) [7] it was 0.272; with Torsin-1A (Homo sapiens) [8], 0.192; in [9] it was -0.631. Further, the composite z-score in assay [11] was -0.321. The z-score in [2] is -1.9 (inactive); in assay [3], 1.13 (inactive); in assay [4], 1.72 (inactive); in assay [10], 1.15 (inactive); in assay [12], 12.6 (active); in [13] it was 1.57 (inactive). Besides, the z-score was 0.0585 (inactive) in assay [14]; 0.572 (inactive) in [15]; -0.262 in [16]; 1.82 (inactive) in [17]; -1.14 (inactive) in assay [18]; 1.78 in assay [19]. In addition, in assay [20], the z-score is 0.648.

`C=C(C1=CCN(S(=O)(=O)c2ccc(C)cc2)C1)[C@@H](OC(C)=O)[C@@H]1CCCN1S(=O)(=O)c1ccccc1[N+](=O)[O-]`: the composite z-score is 0.0375 in assay [1]; -1.05 in assay [5]; -0.128 in assay [6]; -0.499 with Torsin-1A (Homo sapiens) [7]; -0.406 in the assay with Torsin-1A (Homo sapiens) [8]; 0.706 in assay [9]. In [11], this molecule returned a composite z-score of -0.109. Besides, the z-score was -4.37 (inactive) in assay [2]; 2.02 (inactive) in assay [3]; -1.11 (inactive) in assay [4]; 2.47 (inactive) in [10]; 26.3 (active) in [12]; 17 (active) in assay [13]. The z-score in assay [14] was 0.77 (inactive); in [15], 0.623 (inactive); in assay [16] it was 0.993; in assay [17] it was 0.0272 (inactive); in assay [18] it was -1.36 (inactive); in assay [19], 0.69. For the same molecule, the z-score in assay [20] is -0.498.

Turning to `CC(C)(C)OC(=O)CC[C@]1(C(=O)NCc2ccccc2)COC(c2ccc(OCCCO)cc2)=N1`, the composite z-score was 0.433 in assay [1]; 0.74 in assay [5]; -0.0308 in assay [6]; -0.208 in the assay with Torsin-1A (Homo sapiens) [7]; 1.11 in the assay with Torsin-1A (Homo sapiens) [8]; -0.743 in assay [9]. This molecule also showed a composite z-score in assay [11] of 0.0738. Moreover, the z-score in [2] is -1.47 (inactive); in assay [3], 1.7 (inactive); in assay [4], -1.32 (inactive); in [10], 2.02 (inactive); in assay [12] it was 18.7 (active); in [13] it was 1.92 (inactive). The z-score is 1.99 (inactive) in [14]; -1.39 (inactive) in [15]; 0.719 in assay [16]; 0.117 (inactive) in assay [17]; 0.804 (inactive) in assay [18]; -1.01 in [19]. Also, in assay [20], the z-score was 0.661.

As to `C#CCN1C(C(=O)OCC)OC[C@H]1c1ccccc1` (stereo not given in full), the composite z-score in assay [1] is 0.0718; in [5] it was -0.0517; in assay [6], 0.195; in the assay with Torsin-1A (Homo sapiens) [7], 3.34; with Torsin-1A (Homo sapiens) [8], 3.27; in [9], 0.789. The molecule also returned a composite z-score in assay [11] of -0.0061. Moreover, the z-score in assay [2] was -2.25 (inactive); in assay [3], 1.12 (inactive); in [4] it was -0.678 (inactive); in [10] it was 2.39 (inactive); in assay [12], 0.0429 (inactive); in [13], -1.18 (inactive). Moreover, the z-score in assay [14] is 0.696 (inactive); in assay [15], -2.37 (inactive); in assay [16], 1.01; in [17], 0.413 (inactive); in [18] it was 0.918 (inactive); in assay [19], -0.727. In assay [20], the z-score was 0.208.
